# Test results published in PMC4336329 (PLoS ONE, 2015).
# Hit rate of the full screen: of about 310,000 compounds, about 14,000 (4.5%) showed an effect of 50% or more. Effects have a minus sign here. The sample holds strong results, similar compounds and a random draw of the others, so the mix is not that of the screen.
# Biological target: human ether-à-go-go-related gene (hERG) potassium channel (human, UniProt Q12809)
# Assay: primary screen, population patch clamp on CHO cells stably expressing hERG; higher = less effect of the substance
# Protocol: Briefly, Chinese hamster ovary (CHO) cells stably expressing the hERG channel were dislodged from tissue culture flasks and dispensed into PPC plates. […] During the recording, background leak currents were estimated by a 100 ms step to -80 mV from an initial holding potential of -70 mV and subtracted from the subsequent current measurement. The campaign was conducted in two phases using slight differences in recording protocol. In the first phase, the initial voltage pulse used a 100 ms step to -30 mV from a holding potential of -70 mV, a 2 s conditioning step to +25 mV, and a 2 s test step to -30 mV. During the second phase of the screen, the potential during the conditioning step was raised to +45 mV. In both phases of the campaign, a secondary voltage pulse was applied using the same parameters as the second phase initial pulse. The initial and secondary pulses were applied in the absence of compound, and upon application of 1 μM and 10 μM test concentrations. […]
# 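Note: peak tail current of the secondary pulse compared with the same well before compound.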
# Chain of human ether-à-go-go-related gene (hERG) potassium channel (Q12809 whole entry, looked up): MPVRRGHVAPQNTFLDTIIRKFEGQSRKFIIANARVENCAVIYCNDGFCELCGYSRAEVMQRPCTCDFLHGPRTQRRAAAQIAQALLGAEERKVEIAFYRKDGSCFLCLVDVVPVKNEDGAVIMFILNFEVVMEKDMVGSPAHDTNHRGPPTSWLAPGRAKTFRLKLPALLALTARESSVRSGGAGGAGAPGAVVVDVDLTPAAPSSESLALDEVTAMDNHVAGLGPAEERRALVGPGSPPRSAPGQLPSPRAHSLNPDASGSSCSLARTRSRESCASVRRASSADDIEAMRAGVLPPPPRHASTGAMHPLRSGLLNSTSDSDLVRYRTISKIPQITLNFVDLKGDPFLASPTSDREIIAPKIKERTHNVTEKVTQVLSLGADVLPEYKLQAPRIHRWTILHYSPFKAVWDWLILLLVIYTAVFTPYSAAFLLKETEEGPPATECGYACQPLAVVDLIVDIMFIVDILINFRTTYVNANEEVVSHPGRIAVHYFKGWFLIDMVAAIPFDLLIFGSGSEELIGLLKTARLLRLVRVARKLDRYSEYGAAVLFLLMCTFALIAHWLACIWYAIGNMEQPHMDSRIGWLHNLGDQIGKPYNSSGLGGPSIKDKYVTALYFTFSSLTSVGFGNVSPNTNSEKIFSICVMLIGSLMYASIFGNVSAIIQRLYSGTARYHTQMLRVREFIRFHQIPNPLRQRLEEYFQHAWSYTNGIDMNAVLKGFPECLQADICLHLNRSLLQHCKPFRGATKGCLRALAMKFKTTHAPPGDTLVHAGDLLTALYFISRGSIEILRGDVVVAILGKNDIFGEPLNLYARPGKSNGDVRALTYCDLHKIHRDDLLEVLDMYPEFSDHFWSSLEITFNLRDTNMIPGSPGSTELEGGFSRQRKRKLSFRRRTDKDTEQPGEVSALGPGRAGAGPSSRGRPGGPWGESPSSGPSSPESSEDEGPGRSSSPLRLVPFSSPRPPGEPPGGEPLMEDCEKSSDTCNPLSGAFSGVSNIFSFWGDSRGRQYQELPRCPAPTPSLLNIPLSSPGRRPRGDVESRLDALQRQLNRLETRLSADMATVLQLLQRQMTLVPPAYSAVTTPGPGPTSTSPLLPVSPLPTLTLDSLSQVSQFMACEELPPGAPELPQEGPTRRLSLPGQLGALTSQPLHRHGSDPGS
row,SMILES,"hERG current change (%, negative = inhibition) at 10uM [%]"
1,Nc1nc(CN2CCN(c3ccc(F)cc3)CC2)nc(N2CCCc3ccccc32)n1,-52.9
2,O=C(OCC(=O)N1CCN(c2ccccc2)CC1)c1cccc([N+](=O)[O-])c1,-28.2
3,Cc1ccccc1C1CC(c2ccc(Br)cc2)Nc2nc(N)nn21 (stereo not shown),-52.3
4,Cc1nnc(SC(C)C(=O)Nc2ccc(Cl)cn2)n1Cc1ccccc1 (stereo not shown),-17.3
5,CCCCCCc1ccc(N2C[C@H](Cc3ccccc3)[C@@H](CC(=O)NCc3ccc(OC)cc3)C2=O)cc1,-4.42
6,Cc1cc(C(=O)N2CCCC(N3CCN(c4cccc(C(F)(F)F)c4)CC3)C2)c(C)o1 (stereo not shown),-23.2
7,O=C(c1ccc(F)cc1F)N1CCN(c2ccccn2)CC1,0.804
8,CC#CCC(CC#CC)c1nc2ccccc2c(=O)n1N,-1.36
9,CCn1ccnc1CN1CCCC(C(=O)c2ccc3c4c(cccc24)CC3)C1 (stereo not shown),-77.4
10,COc1ccc(Cc2nnc(NC(=O)c3ccc(Cl)c([N+](=O)[O-])c3)s2)cc1,15
11,O=C(NCCCN1CCCCC1)C1CCCN(c2ncnc3c2nc2n3CCCCC2)C1 (stereo not shown),1.8
12,CC(=O)N1CCN(c2ccccc2NC(=O)c2ccc(C#N)cc2F)CC1,-49.6
13,Cc1ccc(C)c(Cn2c(=O)n(CCCC(=O)NCc3ccco3)c(=O)c3ccccc32)c1,0.892
14,CCc1ccc(CN(C)C(=O)c2cc(COc3ccc(-n4cncn4)cc3)on2)cc1,-42.5
15,CC(C)(C)OC(=O)N1CCCN(C(=O)Nc2ccc(OC(F)(F)F)cc2)CC1,-22.6
16,COc1ccc(-n2c(Cc3cccn3C)nnc2SCC(=O)Nc2nc(C)cs2)cc1,-6.16
17,COc1ccccc1-n1cnc2sc(C)c(C)c2c1=O,5.71
18,CCc1cccc(C)c1NC(=O)C1CCN(C(=O)c2ccc([N+](=O)[O-])cc2)CC1,-48.2
19,CCCOc1ccc(C(C)=O)cc1CC(C(N)=O)C(N)=O,14.9
20,COc1ccc(S(=O)(=O)N2CCN(Cc3cccc(OC)c3)CC2)cc1,-28.6

row,SMILES,"hERG current change (%, negative = inhibition) at 10uM [%]"
1,Cn1c(=O)c2nc(NCc3ccccc3)cnc2n(C)c1=O,-1.44
2,Cc1cc(C(=O)N2CCN(c3ccccc3)CC2)no1,-0.965
3,Cc1ccc(S(=O)(=O)Nc2cc(C(=O)NCCN(C)C)ccc2N2CCCC2)cc1,-6.83
4,C=CCn1c(SCCN2CCOCC2)nc2c1c(=O)[nH]c(=O)n2C,8.38
5,CC(C)C(c1nnnn1Cc1ccc(F)cc1)N1CCSCC1 (stereo not shown),-20.7
6,COc1cc(NC(=O)COc2ccc(Br)cc2)ccc1NC(=O)C(C)C,4.1
7,O=C(CN1CCC(n2nnc3ccccc32)CC1)NCc1cccs1,-60.2
8,CC(C)OCCCNC(=O)CN1CCN(Cc2ccc(Cl)cc2)C1=O,11.6
9,CC(C)(C)c1ccc(OCC(O)CN2CCN(C(=O)c3ccccc3)CC2)cc1.O=C(O)C(=O)O (stereo not shown),-50.7
10,COc1ccc(CCN2C(=O)C3C4CC(C5C(C(=O)N/N=C\c6ccc(Cl)cc6)=NOC45)C3C2=O)cc1OC (stereo not shown),-67.7
11,COc1ccccc1/C=C/CN1CCC(CO)(Cc2ccccc2)CC1,-37.9
12,COCCn1c(SCC(=O)NCc2ccccc2)nnc1-c1ccco1,5.7
13,O=C(NCCN1CCN(S(=O)(=O)c2ccc([N+](=O)[O-])cc2)CC1)C(=O)Nc1ccccc1,13.5
14,Cc1ccc(C2=NN(CCC(=O)NCCCN3CCOCC3)C(=O)CC2)cc1,-52.3
15,C/C(=N\N=C1\NC(=O)C(CC(=O)Nc2ccc(Cl)cc2)S1)c1ccco1 (stereo not shown),13
16,Cc1ccccc1N1CCN(C2CCCN(C(=O)CCc3c(C)noc3C)C2)CC1 (stereo not shown),-46.3
17,CCOC(=O)C1CCN(S(=O)(=O)Cc2ccccc2)CC1,-8.61
18,CCOc1ccccc1C(=O)Nc1ccc(NC(=O)c2ccccc2)cc1,12.7
19,O=C(NCCc1ccccc1)c1ccc(NCC2CCCO2)c([N+](=O)[O-])c1 (stereo not shown),-68.9
20,O=C(Nc1ccc(C(=O)N2CCCC2)cc1)c1ccccc1Br,19.8
